Compound activity: PubChem, several laboratories
Hits are enriched below; roughly 2.8% of the tested compounds scored in any of these assays.
EWS-Fli block: EWS/Fli transcriptional activity inhibition | A673 NR0B1-luciferase reporter, viability-normalised | inhibition, % at 12.6 µM | 350,000 compounds, 0.67% hits;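 active = mean inhibition of at least 50% after viability correction, with every replicate also passing that limit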;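 also: firefly luciferase signal divided by Alamar Blue viability fluorescence both relative to DMSO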
TWEAK-Fn14 inh: inhibitors of TWEAK-Fn14 interaction signaling; 360,000 compounds, 2% hits; inhibition, % at 10 µM; TWEAK-stimulated Fn14 reporter cells, luciferase luminescence, 8 h; in the data active = inhibition above about 50%
LGR2 antag: inhibitors of bursicon-induced Drosophila LGR2 receptor cAMP signaling | HEK293 LGR2, CRE-luciferase, bursicon-stimulated, 4 h | inhibition, % at 9.99 µM | AID 720647 | 380,000 compounds, 0.35% hits;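 active = drop in luminescence signal, shown as inhibition above about 50% in the replicate tests, limit read from the data, passing the limit was not always enough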;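 also: agonist challenge used bursicon conditioned medium at about half maximal strength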
PAX8 reporter: inhibitors of PAX8 transcriptional activity in RMG-I cells | 360,000 compounds, 1.2% hits | RMG-I TPO-luciferase reporter, SteadyGlo, 24 h | inhibition, % at 12.6 µM | AID 652154;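 active = mean replicate inhibition at least 60% with every replicate also reaching 60%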;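 also: luciferase light reporting Pax8 driven TPO promoter activity; plate controls were median of neutral control wells for no effect and mitoxantrone controls for full effect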
TROY signal inh: TROY signaling inhibition; inhibition, % at 10 µM; 360,000 compounds, 0.98% hits; AID 1347056; Q293 LMP1-TROYcd NF-kB luciferase reporter, 4 h;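 active = compounds whose plate-normalised and pattern-corrected inhibition of the luciferase reporter signal at the single screening dose is 50% or more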
Numbers without * were called inactive.

`Cc1c(C(c2cc3c(cc2Br)OCO3)c2c(C)n(C)n(-c3ccccc3)c2=O)c(=O)n(-c2ccccc2)n1C` gave EWS-Fli block -3, TWEAK-Fn14 inh 64*, LGR2 antag -2 and TROY signal inh 6.
`CCN(CC)S(=O)(=O)c1cccc(NC(=O)Nc2cccc(C(F)(F)F)c2)c1` gave TWEAK-Fn14 inh 78*, PAX8 reporter 102* and TROY signal inh 56*.
COCCN(C(=O)c1csnn1)C(C(=O)NC1CCCC1)c1ccccc1F (stereo not given) was read as EWS-Fli block 1, TWEAK-Fn14 inh 66*, LGR2 antag -3, PAX8 reporter -13 and TROY signal inh 17.
Screening CCC(=O)Oc1oc(-c2ccccc2)nc1C=Nc1ccccc1OC returned TWEAK-Fn14 inh -7, PAX8 reporter 16 and TROY signal inh 27.
`COC(CNC(=O)C1CCCN1C(=O)OCc1ccccc1)OC` (stereo not given) gave EWS-Fli block 8, TWEAK-Fn14 inh 17, LGR2 antag 11, PAX8 reporter -7 and TROY signal inh 7.
`Cc1cc(C)n(/N=C/c2ccccc2O)c(=O)c1` gave EWS-Fli block -7, TWEAK-Fn14 inh -1, LGR2 antag -5, PAX8 reporter 4 and TROY signal inh -20.
CC1CCCC(NC(=O)CCNC(=O)c2ccc([N+](=O)[O-])cc2)C1C (stereo not given) was read as EWS-Fli block 19, TWEAK-Fn14 inh 76*, LGR2 antag 1, PAX8 reporter 4 and TROY signal inh -20.
c1ccc(COc2ccc(OCCCN3CCCC3)cc2)cc1 was read as EWS-Fli block -11, TWEAK-Fn14 inh 51*, LGR2 antag inconclusive, PAX8 reporter 67* and TROY signal inh 35.
`CNC[C@@H]1OCCCC[C@H](C)Oc2ccc(NC(=O)Nc3ccc(F)cc3)cc2C(=O)N([C@@H](C)CO)C[C@H]1C` gave EWS-Fli block 5, LGR2 antag -11 and PAX8 reporter -32.
`COc1ccc2c3c(n(C)c2c1)[C@@H](CO)N(Cc1ccc2c(c1)OCO2)CC31CCN(C(=O)C2CC2)CC1` gave EWS-Fli block -12 and LGR2 antag 0.
`COc1cc2ncnc(NCc3ccccc3)c2cc1OC` gave TWEAK-Fn14 inh -6, LGR2 antag 18 and TROY signal inh 14.
Screening O=C(Nc1nc2cc3c(cc2s1)OCCO3)c1ccc([N+](=O)[O-])o1 returned TWEAK-Fn14 inh 32, LGR2 antag -54, PAX8 reporter -60 and TROY signal inh -27.
For CO[C@@H]1CN(C)C(=O)c2ccc(NC(=O)c3ccc(-c4ccccc4)cc3)cc2OC[C@@H](C)NC[C@H]1C the results were EWS-Fli block 42, LGR2 antag 2 and PAX8 reporter 68*.
Screening Cc1ccc(C(=O)N/N=C/c2ccc(-c3cccc(C(F)(F)F)c3)o2)cn1 returned EWS-Fli block 50*, TWEAK-Fn14 inh 7, PAX8 reporter 25 and TROY signal inh 35.
For O=C(O)C[C@H]1CC[C@H](NC(=O)Nc2cc(F)ccc2F)[C@H](CO)O1 the results were EWS-Fli block 1, LGR2 antag 29 and PAX8 reporter -19.
COc1ccc(CNC(=O)c2sc(=O)n(Cc3ccc(C)cc3)c2C)cc1OC was read as EWS-Fli block 1, TWEAK-Fn14 inh 5, LGR2 antag -46, PAX8 reporter -2 and TROY signal inh 15.
O=C(C[C@H]1CC[C@H]2[C@@H](COC[C@H](O)CN2S(=O)(=O)c2cccc(Cl)c2)O1)Nc1ccc(-c2ccccc2)cc1 was read as EWS-Fli block -8, LGR2 antag 6 and PAX8 reporter 57.
Screening C[C@@H]1CCCCO[C@@H](CN(C)Cc2ccc(Cl)c(Cl)c2)[C@@H](C)CN([C@H](C)CO)C(=O)c2cc(NC(=O)Nc3ccc(F)cc3)ccc2O1 returned EWS-Fli block 2, LGR2 antag -18 and PAX8 reporter 48.
Screening O=C([C@H]1[C@H](CO)[C@H]2Cn3c(ccc(-c4ccccc4)c3=O)[C@@H]1N2CCC(F)(F)F)N1CCCCC1 returned EWS-Fli block 2, LGR2 antag -10 and PAX8 reporter -7.
`CN1C2=CC=CC=CC2=[N+](C)C12C([N+](=O)[O-])=CC(=[N+]([O-])[O-])C=C2[N+](=O)[O-]` (stereo not given) gave EWS-Fli block 20, TWEAK-Fn14 inh 61*, LGR2 antag 11, PAX8 reporter 9 and TROY signal inh -20.
